Bioassay records as filed in PubChem BioAssay.
Pf growth 96h: P. falciparum growth inhibition at 96 hour, primary screen for plastid delayed-death inhibitors. actives 6.9% (n = 320,000). AID 504834. P. falciparum luciferase reporter growth, 96 h. Potency, µM (top dose mostly 28.7 µM), without a hit: at the top dose activity change, negative = inhibition, actives largely listed as inhibitors
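Parasite growth measured via integrated firefly luciferase reporter in P. falciparum. Infected erythrocytes at 2% hematocrit, 0.05% parasitemia final were treated 96 hours at 37 C under 5% CO2, and luminescence was read.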
AmpC no deterg: inhibitors of E. coli AmpC beta-lactamase without detergent. AmpC nitrocefin hydrolysis, absorbance 480 nm, 0.0001% Triton. AID 485341. Potency, µM (top dose mostly 57.1 µM), for inactives: at the top dose activity change, negative = inhibition, most hits filed as inhibitors. actives 0.52% (n = 330,000);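 further: plate controls were no compound for no effect and no enzyme for full effect; nearly all actives have a fitted effect of over 20% in size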
Target sequence (P00811 whole entry, looked up): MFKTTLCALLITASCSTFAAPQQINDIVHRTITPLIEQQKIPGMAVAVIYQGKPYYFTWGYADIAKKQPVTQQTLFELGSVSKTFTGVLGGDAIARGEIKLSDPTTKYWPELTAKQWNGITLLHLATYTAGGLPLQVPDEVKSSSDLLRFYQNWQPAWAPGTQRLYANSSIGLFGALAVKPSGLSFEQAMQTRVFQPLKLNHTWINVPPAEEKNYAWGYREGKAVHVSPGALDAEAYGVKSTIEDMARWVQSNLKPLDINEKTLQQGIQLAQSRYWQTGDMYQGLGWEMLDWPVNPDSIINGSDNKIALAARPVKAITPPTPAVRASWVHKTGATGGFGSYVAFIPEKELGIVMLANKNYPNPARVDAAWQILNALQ
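AmpC (5.3 nM in the dispensed reagent) in 20 mM phosphate pH 7.0 with 0.01% (detergent screen) or 0.0001% Triton X-100 was preincubated with compounds for 15 min at room temperature. Nitrocefin was then added from an 800 uM solution, and hydrolysis was followed at 480 nm.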
HCV inhibitor: inhibitors of hepatitis C virus infection; Huh7.5.1 HCVcc-Cre infection, luciferase reporter, 44 h; Potency, µM (series often up to 41.8 µM), for the others: at the highest dose activity change, negative = inhibition, hits mostly inhibitors; actives 3.4% (n = 340,000)
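Infectious HCV cell culture screen: compound-treated cells (1,000/well, pre-plated 4 h) are infected with HCVcc-Cre at roughly 0.5 moi and grown 44 h. Infection is quantified by luciferase signal after 15 min substrate incubation at room temperature.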
AMA1-RON2 inh: inhibitors of Plasmodium falciparum AMA1-RON2 interaction; AlphaScreen AMA1-biotinylated RON2 peptide binding; Potency, µM (titrated, usually from 58.2 µM), without a hit: top-dose activity change, negative = inhibition, actives largely listed as inhibitors; actives 0.2% (n = 360,000); AID 720542;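 further: 0% = vehicle wells and -100% = peptide control; nearly all actives have a fitted effect of over 45% in size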
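AMA1 (3D7) with his tag at 25 nM final met compounds first, then biotinylated RON2 peptide at 25 nM; detection used donor plus acceptor beads, 10 µg/mL apiece, read by AlphaScreen after 30 min at room temperature.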
Pf growth 48h: P. falciparum growth inhibition at 48 hours (one generation); P. falciparum luciferase growth in erythrocytes, 48 h; Potency, µM (highest dose often 28.7 µM), for the others: at the highest dose activity change, negative = inhibition, hits mostly inhibitors; actives 5.9% (n = 310,000); AID 504832
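Compounds are pin-transferred into medium, infected erythrocytes (2% hematocrit, 0.1% parasitemia final) are added, and plates sit one parasite generation at 37 C in 5% CO2. Detection reagent is then added and luminescence measured.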
AmpC detergent: blocks E. coli AmpC beta-lactamase in detergent assay; P00811; AmpC hydrolysis of nitrocefin, absorbance 480 nm, 0.01% Triton; Potency, µM (highest dose often 114 µM), without a hit: at the top dose activity change, negative = inhibition, most hits filed as inhibitors; actives 0.041% (n = 370,000); AID 485294;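 further: 0% = no-compound wells and -100% = no-enzyme wells; nearly all actives have a fitted effect of over 25% in size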
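20 mM phosphate pH 7.0 + 0.01% (detergent screen) or 0.0001% Triton X-100; 5.3 nM AmpC reagent; cpd preinc 15 min RT; nitrocefin (800 uM stock) to start; A480 q20 s × 4 min; Activity was normalised to no-enzyme and no-compound control wells.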
Starred values were filed as active, the others as inactive; ? = inconclusive; . = not tested or not shown; ! = a repeat was not active; [ ] = another dose, or the depositor's remark. A selection: hits, their analogues and other compounds. The true share with any hit is near 11%. The call rests on the fitted dose curve; in most records, active means well fitted curve in the direction sought with a large enough effect; inconclusive means small, poorly fitted or top-dose-only effect, or another doubt; inactive means no such curve, though single readings can be large; an effect the other way counts as inactive or inconclusive. Unless noted, on the % scale 0 is the no-effect control and ±100 the full control effect; potency means the concentration at half of the fitted maximal effect.

SMILES | Pf growth 96h | AmpC no deterg | HCV inhibitor | AMA1-RON2 inh | Pf growth 48h | AmpC detergent
COc1ccc(Nc2c3c(nc4ccc(C)cc24)CCC3)cc1 | -2% | -25% | ? | -8% | 8.3µM* | 1%
CCc1ccccc1NC(=O)Cn1c(=O)n(CCCS(=O)(=O)C2CCCCC2)c(=O)c2ccccc21 | . | . | . | . | . | -4%
CN1CCN(C2Cc3ccccc3Sc3ccc(Cl)cc32)CC1 (stereo unspecified) | 17µM* | 138% | ? | -5% | 13µM* | -17%
COc1ccc(C)cc1NC(=O)CSc1nnc(-c2ccco2)n1Cc1ccco1 | 10µM* | 24% | ? | -17% | -19% | -11%
COc1cc2c3nnc(-c4ccccc4)c-3cn(Cc3ccc(F)cc3)c2cc1OC | ? | 132% | -21% | 6% | -37%[1.15 µM] | 8%
COC(=O)c1c[nH]n2c(=O)c(Cl)c(C)nc12 | -30% | -4% | 14% | -4% | 14% | -12%
Fc1ccc(NC(=S)Nc2nccs2)cc1 | 0.29µM* | -22% | ? | 52% | 13µM* | -6%
CCn1cc(C2C3=C(CC(C)(C)CC3=O)N(c3ccc(C)cc3)C3=C2C(=O)CC(C)(C)C3)c(C)n1 | . | . | 1% | -17% | . | .
N#Cc1c(NC(=O)CSc2ncc(-c3ccccc3)n2CC2CCCO2)sc2c1CCCC2 (stereo unspecified) | 1% | -18% | 11µM* | ? | ? | -9%
CN(Cc1ccco1)C(=O)CN1C(=O)NC(c2ccccc2)(c2ccccc2)C1=O | ? | 9% | 25% | -16% | ? | -7%
C[C@H]1[C@H](OC(=O)CCC(=O)NCc2ccc(C(=O)O)cc2)O[C@@H]2O[C@@]3(C)CC[C@H]4[C@H](C)CC[C@@H]1C24OO3 | 0.0033µM* | -5% | ? | 39% | 0.019µM* | 2%
C=C(C)c1cccc(C(C)(C)NC(=O)Nc2ncccn2)c1 | 8.3µM* | -15% | ? | -7% | ? | -9%
CCn1cc(CN2CCC(C(=O)Nc3cccc(-c4cccc(F)c4)c3)CC2)cn1 | 0% | 47% | 8.9µM* | 0% | ? | -7%
CC1(C)Oc2ccc(/C=C/C(=O)N3CCOCC3)c(O)c2C(N2CCOCC2)C1O (stereo unspecified) | 53% | -35% | -15% | . | 20% | ?
O=C1NC(Cc2c[nH]c3ccccc23)C(=O)N1Cc1ccccc1 (stereo unspecified) | 23% | -16% | 9% | 2% | 10% | 3%
CCOc1ccc2c(c1)c(=O)c(C(=O)c1ccc3c(c1)OCO3)cn2Cc1cccc(F)c1 | . | . | . | . | . | 9%
CC1CCCN(CCCNC(=O)c2ccc(NC(=O)C3=CSCCO3)cc2)C1 (stereo unspecified) | ? | -9% | 8% | 13% | 11% | -4%
COc1ccc(NC(=O)Nc2ccc(Cc3ccncc3)cc2)cc1OC | 5.2µM* | -33% | ? | -29% | ? | 3%
COC(=O)c1c(NC(=O)Cc2ccc(OC)c(S(=O)(=O)N3CCOCC3)c2)sc(C)c1C | ? | 182% | ? | -3% | 13µM* | -14%
CC(C)N1CCc2c(sc(NC(=O)c3nc4ccccc4s3)c2C(N)=O)C1 | 56% | 2% | ? | 57% | -18% | -14%
Cc1ccc(NC(=O)CSc2nc3ccc(Nc4nc(N5CCOCC5)nc(N5CCOCC5)n4)cc3s2)cc1 | ? | 14% | -17% | -3% | ? | -3%
O=[N+]([O-])c1ccc(COc2ccc(-c3[nH]ncc3-c3ccc(Cl)cc3)c(O)c2)cc1 | ? | -56% | ? | 34%[11.6 µM] | 2.3µM* | -4%
CCN(CC)CCNC(C(=O)OCCC(C)C)c1ccccc1 (stereo unspecified) | 13µM* | . | . | . | 17µM* | .
Cc1cc(C)cc(N2C(N)=NC(N)=NC2c2ccccc2F)c1 (stereo unspecified) | 36% | -12% | -13% | 0% | 3.3µM* | -7%
COC(=O)c1c[nH]n2c(=O)c(Cc3ccc(F)cc3Cl)c(C)nc12 | 1.5µM* | -5% | 3% | 1% | -5% | 3%
SMILES | Pf growth 96h | AmpC no deterg | HCV inhibitor | AMA1-RON2 inh | Pf growth 48h | AmpC detergent
CCn1c(/C=C/Nc2ccccc2)[n+](CC)c2ccc(Cl)cc21 | 8.3µM* | -14% | -14% | -7% | ? | -7%
COc1ccc(-c2noc(CCC(=O)Nc3cccc(C)c3)n2)cc1 | ? | -32% | ? | 5% | 20% | 1%
COCCn1ccc2c(OCC(=O)Nc3cc(OC)ccc3OC)cccc2c1=O | ? | 32% | ? | 1% | 12µM* | 0%
O=C(COc1ccccc1F)Nc1ccc2nc(SCc3ccccc3)sc2c1 | . | . | . | . | . | -3%
OCCN1CCN(c2nc(N3CCCCC3)nc(N3CCCCC3)n2)CC1 | 60% | 140% | 2% | -1% | 10µM* | -2%
NC(=O)CCCn1c(C(=O)c2cc(Cl)c(N)c(Cl)c2)c2ccc(C(F)(F)F)cc2[n+]1[O-] | 4.7µM* | 120% | -13% | -13% | 5.9µM* | ?
c1csc(-c2nc3c4ccccc4c4ccccc4c3[nH]2)c1 | ? | -44% | 13µM* | 17% | ? | -13%
O=C(COCc1cc(-c2ccco2)on1)Nc1ccc(OC(F)(F)F)cc1 | . | . | . | . | . | -10%
COc1cc(-c2cc(N)n(S(=O)(=O)c3ccc(F)cc3)n2)cc(OC)c1OC | 22% | -39% | ? | 13% | . | ?
CC1COc2c(N3CCN(C)CC3)c(F)cc3c(=O)c(C(=O)O)cn1c23 (stereo unspecified) | . | -21% | 9% | 7% | . | -5%
Cc1c(C(=O)NCc2ccccc2)sc2nc3n(c(=O)c12)CCCCC3 | . | . | . | . | . | 5%
CN(c1ccc(OCC(=O)Nc2nc(-c3ccccc3)cs2)cc1)S(=O)(=O)c1ccc(F)cc1 | ? | -17% | 10µM* | -5% | -18% | -1%
Cc1ccc(CN2CCN(Cc3cccn3-c3ccc(Cl)cn3)CC2CCO)o1 (stereo unspecified) | 12µM* | 5% | 18% | -25% | ? | 6%
CN(C)CC(=O)Nc1cc(C(F)(F)F)ccc1Cl | -17% | 2% | 2% | 8% | 17% | ?
Cc1ccc(O)c(C(CC(=O)NC(C)C)c2ccccc2)c1 (stereo unspecified) | 13µM* | -6% | ? | 3% | -19% | 6%
Cc1ccc(C(=O)Nc2ccc(N3CCN(C(=O)c4cccs4)CC3)cc2)c(Cl)c1 | 48% | -9% | ? | -13% | 9.3µM* | -3%
CCC(CC)c1nn2c(=O)cc(COc3ccc(NC(=O)c4ccc(C)cc4)cc3)nc2s1 | . | . | . | . | . | 12%
CC(N)CCCC(C)(C)O (stereo unspecified) | 3% | . | . | . | -15% | .
CC1CCC(Nc2nc3c(-c4cccc(C(F)(F)F)c4)nnn3c3ccccc23)CC1 (stereo unspecified) | . | . | . | . | . | 10%
